# Assay outcomes as filed in PubChem BioAssay.
# GLS inh – qHTS for Inhibitors of Glutaminase (GLS). Glutaminase kidney isoform, mitochondrial (Homo sapiens), O94925. GLS enzymatic activity, qHTS titration. Potency, µM (highest dose often 45.5 µM), for the others: at the highest dose activity change, negative = inhibition, hits mostly inhibitors. actives 0.21% (n = 410,000). AID 624170, 2012; further: potency means the concentration at half of the fitted maximal effect; on the % scale 0 is the no-effect control and ±100 the full control effect
# Target sequence (O94925 whole entry, looked up, canonical isoform): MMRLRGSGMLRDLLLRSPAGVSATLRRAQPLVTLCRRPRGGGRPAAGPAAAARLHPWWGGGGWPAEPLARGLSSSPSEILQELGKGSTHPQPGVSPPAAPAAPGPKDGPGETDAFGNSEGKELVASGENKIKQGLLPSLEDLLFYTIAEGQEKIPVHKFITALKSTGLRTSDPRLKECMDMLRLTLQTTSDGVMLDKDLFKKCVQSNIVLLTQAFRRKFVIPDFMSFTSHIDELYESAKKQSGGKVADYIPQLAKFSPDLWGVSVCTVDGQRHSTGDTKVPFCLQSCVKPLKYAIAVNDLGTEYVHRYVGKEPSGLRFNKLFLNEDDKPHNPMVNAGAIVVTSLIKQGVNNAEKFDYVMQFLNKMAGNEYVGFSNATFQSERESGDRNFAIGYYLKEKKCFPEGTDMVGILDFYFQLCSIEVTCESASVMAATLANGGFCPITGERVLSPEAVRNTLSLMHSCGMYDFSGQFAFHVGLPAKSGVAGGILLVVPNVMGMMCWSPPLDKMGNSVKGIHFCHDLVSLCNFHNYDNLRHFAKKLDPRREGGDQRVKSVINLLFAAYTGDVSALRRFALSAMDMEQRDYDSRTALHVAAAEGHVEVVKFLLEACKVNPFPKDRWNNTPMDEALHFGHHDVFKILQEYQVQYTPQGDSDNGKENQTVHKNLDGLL
#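 hKGA; 45 mM KH2PO4 pH 8.2 + 0.02% Tween-20; cpd via pin tool; 1 mM Gln soln; GluOx/HRP/Amplex Red; RT 30 min; fluor. t0 & final.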
# Pol iota inh – qHTS for Inhibitors of Polymerase Iota; DNA polymerase iota (Homo sapiens), Q9UNA4; Pol iota fluorescent replication assay, 10 min; Potency, µM (highest dose often 115 µM), without a hit: at the highest dose activity, negative = inhibition, most hits filed as inhibitors; actives 1% (n = 390,000); AID 588590, 2011; further: potency means the concentration at half of the fitted maximal effect
#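 Pol iota at 10 nM preincubated 15 min with compounds at room temperature; reaction started with fluorescent substrate, 50 nM final. Fluorescence read kinetically at 0 and 10 min; buffer-only wells as negative control.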
# Pol kappa inh – qHTS for Inhibitors of Polymerase Kappa; AID 588579, 2011; DNA polymerase kappa (Homo sapiens), Q9UBT6; Potency, µM (highest dose often 107 µM), without a hit: at the top dose activity, negative = inhibition, hits mostly inhibitors; actives 0.53% (n = 400,000); purified Pol kappa, fluorescent DNA synthesis assay, 10 min; further: potency means the concentration at half of the fitted maximal effect; on the % scale 0 is the no-effect control and ±100 the full control effect
#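 First, compounds were pin-transferred onto 10 nM Pol kappa. After 15 min at room temperature, substrate was added to 50 nM final. Fluorescence was then measured kinetically at 0 and 10 min.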
# GCN5L2 inh-1 – qHTS Assay for Inhibitors of GCN5L2; Histone acetyltransferase KAT2A (Homo sapiens), Q92830; GCN5L2 HAT assay, ThioGlo1 CoA-SH fluorescence; Potency, µM (top dose mostly 58.9 µM), for the others: at the highest dose activity change, negative = inhibition, actives largely listed as inhibitors; actives 0.21% (n = 390,000); AID 504327, 2011; further: potency means the concentration at half of the fitted maximal effect; on the % scale 0 is the no-effect control and ±100 the full control effect
#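 Enzyme at 20nM final was mixed with library compounds for 15 min at room temperature. Peptide H3(1-25) at 75uM, acetyl-CoA at 70uM and ThioGlo1 at 50uM were then added. Plates were read immediately and after 20 min (Ex340nm/Em540nm).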
# Pol eta inh – qHTS for Inhibitors of Polymerase Eta | DNA polymerase eta (Homo sapiens), Q9Y253 | actives 1.2% (n = 390,000) | Potency, µM (series often up to 114 µM), without a hit: at the top dose activity change, negative = inhibition, most hits filed as inhibitors | AID 588591, 2011 | recombinant Pol eta, fluorescent DNA replication assay; further: potency means the concentration at half of the fitted maximal effect; on the % scale 0 is the no-effect control and ±100 the full control effect
#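 Pol eta (10 nM) was preincubated with compounds for 15 min at room temperature, after which fluorescent replication substrate (50 nM final) was added to start the reaction. Fluorescence was read kinetically at 0 and 10 min.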
# Pol beta inh – qHTS Assay for Inhibitors of DNA Polymerase Beta. P06746. Pol beta primer extension/strand displacement, fluorescence kinetic. Potency, µM (highest dose often 114 µM), for inactives: at the top dose activity change, negative = inhibition, actives largely listed as inhibitors. actives 1.3% (n = 340,000). AID 485314, 2010; further: potency means the concentration at half of the fitted maximal effect; on the % scale 0 is the no-effect control and ±100 the full control effect
#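 Curves were derived by four-parameter Hill fits of normalized qHTS data. The kinetic fluorescent primer-extension read was taken at 0 and 10 min after 50 nM substrate, following a 15 min room-temperature preincubation of 10 nM enzyme with compounds.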
# GCN5L2 inh-2 – qHTS Assay for Inhibitors of GCN5L2: Hit confirmation. shares compounds with GCN5L2 inh-1. GCN5L2 HAT, ThioGlo1 CoA fluorescence, 20 min. Potency, µM, actives largely listed as inhibitors. actives 70% (n = 140)
# PGK validate – qHTS for inhibitors of Phosphogylcerate Kinase: Hit Validation Screen. shares compounds with Pol kappa inh. TbPGK coupled GAPDH assay, Kinase-Glo luminescence. Potency, µM (top dose mostly 57.5 µM), for inactives: top-dose activity change, negative = inhibition, hits mostly inhibitors. actives 79% (n = 500). AID 686980, 2013; further: potency means the concentration at half of the fitted maximal effect; on the % scale 0 is the no-effect control and ±100 the full control effect; nearly all actives have a fitted effect of over 65% in size
# The depositor's hits bear a star; ? = inconclusive; / = no result shown; [ ] = remark or other dose. Only some compounds are listed: those with a hit (about 2.4% of all), similar ones and a draw of the others. The call rests on the fitted dose curve; in most records, active means well fitted curve in the direction sought with a large enough effect; inconclusive means small, poorly fitted or top-dose-only effect, or another doubt; inactive means no such curve, though single readings can be large; an effect the other way counts as inactive or inconclusive.
SMILES,GLS inh,Pol iota inh,Pol kappa inh,GCN5L2 inh-1,Pol eta inh,Pol beta inh,GCN5L2 inh-2,others
CCOC(=O)C(Cc1ccnc2ccccc12)=NO,11%,45%,-19%,/,-18%,/,/,
Cc1ccc(S(=O)(=O)N2[C@@H](c3ccccc3F)C(C(=O)O)=CC[C@H]2c2ccc(Cl)c(Cl)c2)cc1,18%,-11%,-15%,28µM*,-5%,/,?,
O=C(O)c1c2cc(Br)ccc2nc2[nH]c(=O)[nH]c(=O)c12,11%,21%,-14%,/,-4%,/,/,
CCN(CC)c1ccc2cc(NC(=O)CCC(=O)O)c(=O)oc2c1,60%,-2%,-11%,20µM*,-2%,-22%,32*,
Cc1ccc(-c2cnc(-c3ccncc3)o2)cc1,17%,16%,-21%,?,10%,28%,18*,
Cc1cccc(NC(=O)CN2C(=O)C(c3ccccc3)=NC23CCC(C)CC3)c1 (stereo not given),2%,-1%,2%,-22%,/,0%,/,
COc1cccc(N/N=C/c2cccc(Br)c2O)c1,?,45%,-2%,-13%,-10%,-23%,/,
COc1cc(NS(=O)(=O)c2ccc(Nc3nc(-c4ccccn4)cs3)cc2)nc(OC)n1,-17%,65%,-7%,-1%,-12%,20%,/,
Nc1ccc2nn(-c3cccc4ccccc34)nc2c1,-3%,-2%,-12%,?,?,1%,23*,
CN(C)c1ccc(-c2nccc(Nc3ccc(F)cc3)n2)cc1,/,/,-8%[60.1 µM],-27%,/,/,/,
CCN(CC)Cc1c(O)ccc2c(=O)c(Oc3ccccc3OC)coc12,-8%,-4%,-7%,?,-11%,-21%,?,
CCc1ccc(S(=O)(=O)/N=C2/C=C(Sc3ncn[nH]3)C(=O)c3ccccc32)cc1,8%,1.1µM*,-28%,32µM*,6.3µM*,-25%,4.6*,
N#Cc1c(-c2ccccc2)nc(SCc2cccc(Cl)c2)[nH]c1=O,-19%,80%,-14%,?,?,?,18*,
CCn1ccc2cc(S(=O)(=O)N3CCC(C(=O)NCCc4ccc(SC)cc4)CC3)ccc21,3%,15%,-13%[60.1 µM],-15%,-17%,-15%,/,
CC(NC(=O)c1sc2cc([N+](=O)[O-])ccc2c1Cl)C(C)(C)C (stereo not given),-13%,?,-13%,?,-2%,9%[57.1 µM],3.6*,
O=C(CN1C(=O)/C(=C2\SC(=S)N(CCS(=O)(=O)O)C2=O)c2ccccc21)Nc1cccc(Br)c1,14%,?,?,20µM*,?,?,11*,PGK validate=15µM*
ClC(Cl)(c1nnnn1-c1ccccc1)c1nnnn1-c1ccccc1,10µM*,14µM*,-5%,22µM*,2%,3%,8.1*,
CC(C)(C)c1ccc(OCC(=O)Nc2ccc(C(=O)Nc3ccccc3C(=O)O)cc2)cc1,-6%,9%,-28%,32µM*,79µM*,-13%,23*,
CNC[C@@H]1CC[C@@H](N)[C@@H](O[C@H]2[C@H](O)[C@@H](O[C@H]3OC[C@](C)(O)[C@H](NC)[C@H]3O)[C@H](N)C[C@@H]2N)O1,-18%,/,/,/,/,/,/,
